{
  "source": "PubChem BioAssay (NCATS)",
  "note": "Results filed as inconclusive are left out. A call without a number means that no potency is given here. A number with no mark means an inactive call. Activity calls are given as the source filed them. The call rests on the fitted dose curve; in most records, active means well fitted activation curve with a large enough effect; inconclusive means small, poorly fitted or top-dose-only effect; inactive means no such curve, though single readings can be large or run the other way.",
  "data": [
    {"target": "Rap guanine nucleotide exchange factor 3 (Homo sapiens) (UniProt O95398)", "sequence (O95398 whole entry, looked up)": "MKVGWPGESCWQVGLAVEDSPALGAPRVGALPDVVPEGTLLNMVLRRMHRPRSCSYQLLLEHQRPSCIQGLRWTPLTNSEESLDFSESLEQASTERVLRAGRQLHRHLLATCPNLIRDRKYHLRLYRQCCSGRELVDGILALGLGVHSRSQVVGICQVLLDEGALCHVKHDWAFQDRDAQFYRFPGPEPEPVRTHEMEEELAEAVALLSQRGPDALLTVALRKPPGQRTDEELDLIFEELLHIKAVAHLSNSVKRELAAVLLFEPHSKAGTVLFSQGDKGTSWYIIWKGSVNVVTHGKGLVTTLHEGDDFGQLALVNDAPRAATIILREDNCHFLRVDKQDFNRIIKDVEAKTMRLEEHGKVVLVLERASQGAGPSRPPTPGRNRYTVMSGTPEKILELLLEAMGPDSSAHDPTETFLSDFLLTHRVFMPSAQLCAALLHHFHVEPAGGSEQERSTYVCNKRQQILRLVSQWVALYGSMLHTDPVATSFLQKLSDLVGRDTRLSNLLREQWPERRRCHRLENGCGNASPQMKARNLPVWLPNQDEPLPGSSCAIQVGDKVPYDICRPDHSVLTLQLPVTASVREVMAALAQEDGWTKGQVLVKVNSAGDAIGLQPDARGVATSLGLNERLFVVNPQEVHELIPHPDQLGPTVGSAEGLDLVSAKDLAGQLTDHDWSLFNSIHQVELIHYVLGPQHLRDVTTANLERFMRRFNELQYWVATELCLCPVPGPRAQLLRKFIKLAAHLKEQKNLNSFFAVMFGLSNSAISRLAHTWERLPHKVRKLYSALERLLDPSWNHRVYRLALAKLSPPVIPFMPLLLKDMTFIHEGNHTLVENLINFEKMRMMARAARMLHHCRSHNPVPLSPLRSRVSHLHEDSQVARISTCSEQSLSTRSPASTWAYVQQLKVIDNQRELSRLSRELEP", "assay": "Confirmatory qHTS for agonist of cAMP-regulated guanine nucleotide exchange factor 3 (EPAC1) (AID 1645881);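 further: EPAC1 catalysed release of BODIPY-GDP from Rap1B seen as fluorescence loss; nearly all actives have a fitted effect of over 75% in size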", "conditions": "EPAC1 Rap1B BODIPY-GDP exchange fluorescence; series mostly up to 154 µM", "values": [
      {"smiles": "Cc1ccc(S(=O)(=O)N2CCC(C(=O)Nc3ccccc3N3CCCCC3)CC2)cc1C", "Potency": "inactive"},
      {"smiles": "COC(=O)c1[nH]c2cc(C)ccc2c1NC(=O)CN1CCCc2ccccc21", "Potency": "inactive"},
      {"smiles": "CC1=NOC(=O)/C1=C\\c1ccc(-c2cc(Cl)ccc2Cl)o1", "Potency": "inactive"},
      {"smiles": "Cc1c(Cl)ccc2c(C(=O)O)cc(-c3ccccc3)nc12", "Potency": "inactive"},
      {"smiles": "CCOC(=O)c1c(C)nc2sc(C(N)=O)c(N)c2c1-c1ccccc1", "Potency": "inactive"},
      {"smiles": "CCN(CCNC(=O)C1CCN(S(=O)(=O)c2cccc3cccnc23)CC1)c1ccccc1", "Potency": "inactive"},
      {"smiles": "OC[C@H]1O[C@H](OCCc2ccc(O)cc2)[C@H](O)[C@@H](O)[C@@H]1O", "Potency": "inactive"},
      {"smiles": "COc1ccc2cc(-c3cn4c(n3)sc3cc(F)ccc34)c(=O)oc2c1", "Potency": "inactive"},
      {"smiles": "O=c1oc(-c2ccccc2NS(=O)(=O)c2ccccc2)nc2ccccc12", "Potency": "inactive"},
      {"smiles": "CCOC(=O)N1CCN(C(=O)CSc2nnc(Cc3ccccc3)o2)CC1", "Potency": "inactive"},
      {"smiles": "Cc1cc(C)cc(NC(=O)N2CCC(CN3CCc4ccccc4C3)CC2)c1", "Potency": "inactive"},
      {"smiles": "CC1CN(S(=O)(=O)c2cccc(C(=O)Nc3ccccc3N3CCOCC3)c2)CC(C)O1", "note": "(configuration not stated)", "Potency": "inactive"},
      {"smiles": "CCCCOc1ccccc1Cn1c(=O)oc2ccc(C)cc21", "Potency": "inactive"},
      {"smiles": "N#Cc1c(-c2ccccc2)nc(SCc2cccc(C(F)(F)F)c2)[nH]c1=O", "Potency": "inactive"},
      {"smiles": "CC(Sc1nncn1C)C(=O)Nc1nnc(C(C)C)s1", "note": "(configuration not stated)", "Potency": "inactive"},
      {"smiles": "O=C(c1cccc(-n2cccc2)c1)N1CCN(S(=O)(=O)c2ccccc2)CC1", "Potency": "inactive"},
      {"smiles": "COc1ccc2oc(C(=O)CCC(=O)O)c(N)c2c1", "Potency": "inactive"},
      {"smiles": "Cc1cccc(CC2C(=O)Nc3ccccc32)c1", "note": "(configuration not stated)", "Potency": "inactive"},
      {"smiles": "Cc1nnc(SCc2cccc3ccccc23)s1", "Potency": "inactive"},
      {"smiles": "O=C(CCc1ccc(O)c(O)c1)N/N=C/c1cc2c(cc1[N+](=O)[O-])OCO2", "Potency": "inactive"},
      {"smiles": "COc1ccc(N2CCN(C(=O)COC(=O)c3ccc(C)o3)CC2)cc1", "Potency": "inactive"},
      {"smiles": "CCCCCC(=O)Nc1ccc(C2C(=O)c3ccccc3C2=O)cc1", "Potency": "inactive"},
      {"smiles": "COc1cc(NS(=O)(=O)c2ccc(NC(=O)/C(=C/c3ccccc3Cl)NC(=O)c3ccccc3)cc2)nc(OC)n1", "Potency": "inactive"}
    ]},
    {"target": "Rap guanine nucleotide exchange factor 4 (Homo sapiens) (UniProt Q8WZA2)", "sequence (Q8WZA2 whole entry, looked up)": "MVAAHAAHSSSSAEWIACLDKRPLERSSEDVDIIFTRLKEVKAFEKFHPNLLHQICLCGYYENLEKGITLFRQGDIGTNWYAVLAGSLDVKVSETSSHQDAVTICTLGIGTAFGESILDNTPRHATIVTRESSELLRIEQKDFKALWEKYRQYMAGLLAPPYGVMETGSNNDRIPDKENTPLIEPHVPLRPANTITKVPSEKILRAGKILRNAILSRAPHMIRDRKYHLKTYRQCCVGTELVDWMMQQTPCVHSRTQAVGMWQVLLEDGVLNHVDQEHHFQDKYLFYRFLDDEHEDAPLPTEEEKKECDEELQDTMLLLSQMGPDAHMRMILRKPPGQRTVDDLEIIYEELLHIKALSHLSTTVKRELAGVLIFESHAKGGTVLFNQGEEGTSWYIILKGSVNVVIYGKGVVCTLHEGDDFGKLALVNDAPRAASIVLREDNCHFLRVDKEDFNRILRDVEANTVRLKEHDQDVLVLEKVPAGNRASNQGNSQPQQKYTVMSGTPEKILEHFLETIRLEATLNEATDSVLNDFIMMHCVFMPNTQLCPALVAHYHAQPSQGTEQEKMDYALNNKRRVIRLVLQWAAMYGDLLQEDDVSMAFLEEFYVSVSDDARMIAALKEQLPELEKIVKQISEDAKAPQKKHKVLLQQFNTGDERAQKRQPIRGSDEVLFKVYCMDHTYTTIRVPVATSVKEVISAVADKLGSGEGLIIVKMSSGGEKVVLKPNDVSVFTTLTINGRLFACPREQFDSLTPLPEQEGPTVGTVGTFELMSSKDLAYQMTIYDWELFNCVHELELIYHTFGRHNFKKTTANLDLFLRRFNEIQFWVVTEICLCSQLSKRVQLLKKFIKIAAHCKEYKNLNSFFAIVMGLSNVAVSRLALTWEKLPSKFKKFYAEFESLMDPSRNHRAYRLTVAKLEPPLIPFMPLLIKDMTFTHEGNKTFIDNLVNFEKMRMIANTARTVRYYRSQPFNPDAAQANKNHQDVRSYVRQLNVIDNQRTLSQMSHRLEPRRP", "assay": "Confirmatory qHTS for agonist of cAMP-regulated guanine nucleotide exchange factor 4 (EPAC2) (AID 1645884);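 further: nucleotide exchange releases bodipy-GDP from Rap1 and this lowers its fluorescence; nearly all actives have a fitted effect of over 65% in size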; further: potency means the concentration at half of the fitted maximal effect", "conditions": "EPAC2 GEF activity, Rap1B-BODIPY-GDP fluorescence; series mostly up to 154 µM", "values": [
      {"smiles": "Cc1ccc(O)c(N=Cc2cc(Cc3ccccc3)cc([N+](=O)[O-])c2O)c1", "Potency": "inactive"},
      {"smiles": "CCc1ccc(NC(=O)CSc2nnc(Cc3cccn3C)n2-c2ccc(OC)cc2)cc1", "activation": "15.3% [at 17.1 µM, percent relative to cAMP agonist control]"},
      {"smiles": "CN(c1ccc(C(=O)NCc2ccc3c(c2)OCO3)cc1)S(=O)(=O)c1ccccc1", "Potency": "inactive"},
      {"smiles": "CS(=O)(=O)Nc1ccc(C2=NN(C(=O)c3cccc(F)c3)C(c3cccs3)C2)cc1", "note": "(configuration not stated)", "Potency": "inactive"},
      {"smiles": "O=[N+]([O-])c1cc(-c2ccccc2)cc([N+](=O)[O-])c1O", "Potency": "inactive"},
      {"smiles": "O=C1CNC(=O)c2c(nc3n2CCC3)N1", "Potency": "inactive"},
      {"smiles": "COc1cc(/C=N/NC(=O)c2ccccn2)ccc1OC(=O)c1ccc(Br)cc1", "Potency": "inactive"},
      {"smiles": "COc1ccc(NC(=O)C2=NN(c3ccccc3)C(=O)CC2)cn1", "Potency": "inactive"},
      {"smiles": "O=[N+]([O-])c1cc2ccccc2c(O)c1O", "activation": "8.01% [at 17.1 µM, percent relative to cAMP agonist control]"},
      {"smiles": "CCc1nc2ccc(C(=O)N(C)Cc3ccccc3)cn2c1N(CC)Cc1cccc(Br)c1", "activation": "3.66% [at 17.1 µM, percent relative to cAMP agonist control]"},
      {"smiles": "Cc1ccc(S(=O)(=O)N2[C@@H](c3ccc(Br)cc3)C(C(=O)O)=CC[C@H]2c2ccc(C(C)C)cc2)cc1", "Potency": "inactive"},
      {"smiles": "COc1ccc(C(C(=O)c2ccccc2)c2ccccc2)cc1", "note": "(configuration not stated)", "Potency": "50.1 µM (active)"},
      {"smiles": "COc1ccc(C2=Cc3ccccc3C(CC(=O)C3CC3)N2c2ccc(C#CCCO)cc2)cc1", "note": "(configuration not stated)", "activation": "14.6% [at 17.1 µM, percent relative to cAMP agonist control]"},
      {"smiles": "CC(=O)N1CCc2nc3sc(C(=O)Nc4ccc(Cl)cc4F)c(N)c3c(C(F)(F)F)c2C1", "Potency": "inactive"},
      {"smiles": "CCN(CC(=O)Nc1ccccc1C(F)(F)F)C(=O)c1cc2c(s1)CCCCC2", "Potency": "inactive"},
      {"smiles": "Cc1ccc2c(c1)C(c1ccccc1)CC(=O)O2", "note": "(configuration not stated)", "Potency": "inactive"},
      {"smiles": "O=C1NC(=Nc2ccccc2Cl)S/C1=C\\c1cc([N+](=O)[O-])ccc1O", "Potency": "inactive"},
      {"smiles": "Cc1ccc(S(=O)(=O)N2CCC(C(=O)Nc3ccccc3N3CCCCC3)CC2)cc1C", "Potency": "inactive"},
      {"smiles": "COC(=O)c1[nH]c2cc(C)ccc2c1NC(=O)CN1CCCc2ccccc21", "Potency": "inactive"}
    ]}
  ]
}
